# Measurements published in PubChem BioAssay (NCI).
# This is part of a sample that, as a whole, favours compounds with a hit. Of some 83,000 tested, about 20% had one in any assay.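 48-hour exposure, single concentration, 96-well plates; percent growth endpoint where 0 means no net growth. Active: below 10.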 Values without a mark were called inactive. Activity calls are given as the source filed them.
# Key:
# Test in all cases: NCI-60 one-dose screen, 48 h (100 = growth as untreated, 0 = no growth, -100 = all killed)
# Details in all cases: 10 µM unless noted
# [1] = test system: NCI-H23 lung
# [2] = test system: NCI-H226 lung
# [3] = test system: NCI-H322M lung
# [4] = test system: HOP-62 NSCLC
# [5] = test system: NCI-H460 lung
# [6] = test system: HOP-92 NSCLC
# [7] = test system: NCI-H522 lung
# [8] = test system: A549/ATCC NSCLC
# [9] = test system: 786-0 renal
# [10] = test system: COLO 205 colon
# [11] = test system: DU-145 prostate
# [12] = test system: K-562 leukemia
# [13] = test system: MALME-3M melanoma
# [14] = test system: MDA-MB-231 breast
# [15] = test system: RXF 393 renal
# [16] = test system: SF-268 CNS
# [17] = test system: SF-295 CNS
# [18] = test system: SF-539 CNS
# [19] = test system: UACC-257 melanoma
# [20] = test system: M14 melanoma
SMILES,growth [1] [%],growth [2],growth [3] [%],growth [4] [%],growth [5],growth [6],growth [7],growth [8] [%],growth [9],growth [10],growth [11] [%],growth [12],growth [13],growth [14],growth [15] [%],growth [16],growth [17],growth [18],growth [19] [%],growth [20]
COc1ccc2nc3cc([N+](=O)[O-])ccc3c(NNc3ccccc3)c2c1,66.6,63.8%,86.9,37,82.4%,14.8%,85%,95.2,-18.8% (active),99.8%,89.6,90.5%,90.9%,66.5%,46.9,56.8%,56%,22.6%,101,–
Oc1ccc2ccccc2c1N=Nc1nccs1,40,-0.189% (active),15.7,20.2,10.2%,46.9%,178%,43.6,-40.2% (active),21.4%,20.5,10.4%,29.2%,28.8%,47.3,1.32% (active),31.4%,15.2%,66,26.3%
CN(C)c1ccc(C(C#N)(c2ccccc2)c2ccc(N(C)C)cc2)cc1,54.2,72.3%,86.8,90.6,50.8%,54.6%,82.2%,49.9,67.7%,45.2%,60,26.1%,69.9%,79.4%,75.3,58.9%,77.9%,16.1%,84.7,55.2%
CC(C)(C)c1ccc(O)c(Br)c1,93.6,92.5%,101,107,95.6%,98.2%,119%,107,100%,105%,105,120%,99.8%,104%,91.2,95.5%,95.8%,102%,111,95.8%
S=C(SSC(=S)N1CCOCC1)N1CCOCC1,48.9,94.5%,116,104,2.9% (active),122%,-50.2% (active),57.2,103%,28.6%,109,56.2%,101%,104%,102,101%,107%,96.4%,64,55.5%
CCCCCCN(CCCCCC)CCCNc1nccc2ccccc12,12,42.9%,28.7,64.3,3.2% (active),-14.6% (active),4.1% (active),14.3,5.89% (active),-66% (active),26.5,0.764% (active),-58.6% (active),1.89% (active),29.5,33.2%,-50.8% (active),-23.2% (active),41.7,-41.3% (active)
CCOC(=O)C1(C)CCCC1N (centres undefined),102,99.1%,101,109,109%,-14.2% (active),102%,110,103%,131%,108,101%,101%,97%,104,92.4%,105%,103%,113,106%
